Shown are actives, neighbours in structure and some others; about 4.9% of the full set was active somewhere.
HSP90 inh: inhibitors of HSP90 luciferase refolding in rabbit reticulocyte lysate | luciferase refolding luminescence, 3 h | inhibition, % at 5.6 µM | 290,000 compounds, 0.91% hits | AID 1789;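 active = inhibition above the screen-wide mean plus 3 SD, computed separately per campaign, cut at about 16% in these data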;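 note: 0% = DMSO wells and 100% = 60 µM geldanamycin wells; inhibitors lower the luminescence because luciferase stays unfolded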
HSF1 inh: HSF1 inhibition; NIH3T3-HGL HSE-luciferase, MG132-induced, luminescence 8 h; active compounds read low; activity change, negative = inhibition, % at 7.5 µM (by protocol); 300,000 compounds, 0.77% hits; AID 2098;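 active = more than half of replicate wells show activity change below -50%, luminescence cut by over half; inconclusive = some wells, but at most half, below -50%; inactive = no replicate well below -50%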;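 note: luciferase reports HSF-1 transcriptional activity via heat shock element; 0% = median of DMSO wells and -100% = zero luminescence signal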
HSF1 activator: increases HSF-1 driven luciferase reporter signal; activation, % at 9 µM; 300,000 compounds, 1.7% hits; NIH3T3-HGL HSF-1 luciferase reporter, MG132, 8 h; 100% = twice DMSO control signal;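 active = mean replicate activation of at least 50% with a set share of replicates each reaching 50%; inconclusive = only one of those two conditions met; inactive = mean below 50% and too few replicates reaching it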;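 note: 0% = median of the neutral control wells and 100% = twice that signal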
Platelet DG rel: modulates dense granule release in human platelets; human platelet-rich plasma, SFLLRN dense granule ATP release, luminescence; inhibition, %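 (compounds screened at 7.5 µM in platelet-rich plasma)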; 300,000 compounds, 0.22% hits; AID 1663;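 active = mean replicate score, as percent of positive control, at or above 50; inconclusive = mean below 50 but at least one replicate at or above 50; inactive = mean and every replicate below 50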
MPTP block: blocks calcium-induced mitochondrial swelling. isolated mouse mitochondria, Ca2+ swelling absorbance, 30 min. inhibition, % at 10 µM. 360,000 compounds, 1.4% hits;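 active = inhibition of 50% or more, scaled per plate between neutral and stimulator controls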;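 note: 0% = DMSO wells given calcium and 100% = 1 mM EGTA wells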
dFosB act-1: activators of mouse delta FosB homodimer; purified delta FosB, TAMRA-CDK5 oligo fluorescence polarization; percent of positive-control signal above neutral wells; 340,000 compounds, 0.99% hits; activation, % at 25 µM; AID 493131; P13346;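 active = mean activation above about 17%, with every replicate also reaching it, limit read from the data, passing the limit was not always enough; inconclusive = only one of the two conditions met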
Target sequence (P13346 whole entry, looked up): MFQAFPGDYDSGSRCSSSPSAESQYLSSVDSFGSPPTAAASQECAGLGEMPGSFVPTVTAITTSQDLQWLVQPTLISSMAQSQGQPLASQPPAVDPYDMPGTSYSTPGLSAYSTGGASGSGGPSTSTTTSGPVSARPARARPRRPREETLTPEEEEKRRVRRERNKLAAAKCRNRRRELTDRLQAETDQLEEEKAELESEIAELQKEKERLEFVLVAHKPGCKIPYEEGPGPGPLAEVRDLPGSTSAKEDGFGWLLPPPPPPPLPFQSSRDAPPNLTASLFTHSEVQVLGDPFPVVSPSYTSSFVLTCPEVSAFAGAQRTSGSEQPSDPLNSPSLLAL
dFosB act-2: enhances mouse delta FosB homodimer binding to DNA. shares compounds with dFosB act-1. AID 588690. 2,400 tested, under 10 active. purified delta FosB, TAMRA-CDK5 oligo fluorescence polarization; normalised: neutral wells 0, positive control 100. activation, % at 24.9 µM;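 active = highest replicate activation at or above 34% and every replicate reaching that threshold; inconclusive = meets only one of the two criteria; inactive = meets neither criterion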;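 note: higher polarization means more probe DNA bound by delta FosB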
Active calls of the source: *; ? = inconclusive; . = no result shown.

SMILES	HSP90 inh	HSF1 inh	HSF1 activator	Platelet DG rel	MPTP block	dFosB act-1	dFosB act-2
Cc1cc(C)c2oc(C(=O)NCCc3ccc(S(N)(=O)=O)cc3)cc(=O)c2c1	5	-6	-7	14	2	41*	-2
CC(=O)c1cccc(NC(=O)Cn2cnc(S(=O)(=O)N3CCC(C)CC3)c2)c1	-2	-4	4	2	-4	50*	0
O=C(COC(=O)CNS(=O)(=O)/C=C/c1ccccc1)Nc1cccc2ccccc12	0	-8	1	4	2	27*	-4
Cc1cccc2nc(-c3cccc(NC(=O)c4ccc(Cl)cc4)c3)cn12	0	11	11	6	-1	21*	6
Cc1ccccc1NC(=O)CSc1nnc(NC(=O)c2ccco2)s1	-3	-7	-9	9	0	39*	0
CC(=O)c1c(C)[nH]c(C(=O)NNC(=O)COc2ccc(Cl)cc2C)c1C	.	-1	-7	1	-1	0	.
CC(=O)NC(c1ccc(F)c(F)c1)c1nc(-c2cc3ccccc3o2)cs1 (configuration not stated)	.	.	.	.	0	.	.
OC[C@@H]1CN(Cc2ccco2)C[C@H](n2cnc3c(NCc4ccc(F)cc4)ncnc32)O1	.	.	.	.	1	.	.
O=C(NC(NC(=O)c1c(F)cccc1F)c1ccc([N+](=O)[O-])cc1)c1c(F)cccc1F	-1	2	-3	0	-1	24*	5
O=C(CCS(=O)(=O)c1ccccc1Cl)NC1CCCCCC1	.	.	.	.	-1	-4	.
COc1ccc(C)cc1NC(=O)c1cc(S(=O)(=O)N2CCCCC2)ccc1N1CCOCC1	.	.	.	.	0	0	.
Cc1nc2cc(C(=O)OCC(=O)NC34CC5CC(CC(C5)C3)C4)ccc2n1-c1ccccc1	0	3	12	14	4	65*	-1
C#CCOCCOCCOCCNc1nc(N2CCN(C(=O)C([C@@H](C)O)n3cc([C@@H](N)CCCCN)nn3)CC2)nc(N2CCN(C(=O)[C@H](CO)n3cc([C@@H](N)C(C)C)nn3)CC2)n1 (some centres not stated)	.	.	.	.	-1	31*	1
CC(C)CCNC(=O)C1CC(c2ccccc2[N+](=O)[O-])=NO1 (configuration not stated)	.	10	-5	7	0	-2	.
CC1CC(C)CN(S(=O)(=O)c2ccc3c(c2)oc(=O)n3CC(=O)N(C)Cc2ccccc2)C1 (configuration not stated)	-1	3	21	5	-1	47*	0
Cc1cccc(-c2ncc(S(=O)(=O)C(C)(C)C)c(N)n2)c1	-4	24	45	-1	0	-6	.
COc1ccc(N(C)C(=O)C2CCN(S(=O)(=O)c3cccc4nonc34)CC2)cc1	-5	-7	-1	-18	-2	-7	.
Cc1sc2nc(CN3CCCC3)nc(N3CCN(S(=O)(=O)c4cccc(F)c4)CC3)c2c1C	.	.	.	.	-1	44*	5
Cc1nc2ccc(NC(=O)CCC3CCCC3)cc2s1	-6	13	16	-3	0	-10	.
Cc1ccc(CNC(=O)c2ccc(N3CCC4(CC3)CC(c3cccc(Br)c3)=NO4)c(NC(=O)c3c(Cl)cccc3Cl)c2)cc1	.	.	.	.	0	24*	1
COC(=O)C1CN(Cc2ccccc2)C(=O)C1=O (configuration not stated)	.	.	.	.	0	0	.
COc1ccc(/C=C/c2onc(C)c2S(=O)(=O)N2CCC(C(=O)N3CCCCCC3)CC2)cc1	4	12	24	4	0	-6	.
COc1ccc(C(=O)N2CCC3(CC2)NCCc2[nH]cnc23)cc1	-4	-11	5	-1	-1	-3	.
COc1ccc(NC(=O)COC(=O)c2ccc(-n3cnnn3)cc2)cc1Cl	.	2	2	-2	-1	35*	-15
Cc1ccc2nc(N3CCN(C)CC3)c(C#N)cc2c1	-2	-2	12	-1	-1	-4	.
SMILES	HSP90 inh	HSF1 inh	HSF1 activator	Platelet DG rel	MPTP block	dFosB act-1	dFosB act-2
CCOC(=O)C1(C)CCCN1C(=O)c1ccccc1OC (configuration not stated)	.	.	.	.	2	.	.
CCNc1nc(NCC)nc(N/N=C/c2ccc(Br)cc2)n1	-2	-1	-14	0	-1	4	.
S=c1[nH]nc(-c2cc(-c3ccccc3)n[nH]2)n1/N=C/C=C/c1ccccc1	1	-6	11	-10	2	41*	0
COc1ccc(C(=O)Nc2ccc(-c3nnn(CC(=O)NCc4ccco4)n3)cc2)cc1	2	-9	5	-3	2	46*	3
O=C(Nc1ccc(NC(=O)c2cc3ccccc3o2)cc1)c1ccc2c(c1)OCCO2	0	-4	-5	1	0	42*	-1
COc1ccccc1-c1nnc(NC(=O)c2ccc3c(c2)OCO3)s1	-1	.	.	0	-1	59*	2
COc1cc(OC)cc(-c2c(-c3cccs3)c3cc(-c4cccc5[nH]ccc45)ccc3n2C)c1	.	.	.	.	-1	6	.
Cc1ccc(-c2nc(SCC(=O)c3c(N)n(C)c(=O)n(C)c3=O)n[nH]2)cc1	-4	.	.	2	0	32*	0
O=C(Cc1ccccc1)Nc1ccc2oc(-c3cccnc3)nc2c1	4	7	18	0	-2	22*	1
Cc1cc2cc(C)c3nnc(SCC(=O)Nc4ccc(S(=O)(=O)N5CCCCC5)cc4)n3c2cc1C	2	8	38	0	0	22*	2
C#CCOCCOCCOCCNc1nc(N2CCN(C(=O)[C@H]([C@@H](C)CC)n3cc([C@@H](N)Cc4ccc(O)cc4)nn3)CC2)nc(N2CCN(C(=O)[C@H](CCCCN)n3cc([C@@H](N)C(C)CC)nn3)CC2)n1 (some centres not stated)	5	0	-5	-2	1	23*	4
O=C(CCCn1c(=O)[nH]c2ccc(Br)cc2c1=O)NCc1ccc(Cl)cc1	0	-3	16	-2	2	100*	0
COc1ccccc1C/C(N)=N/OC(=O)c1ccco1	2	-5	9	-4	-1	-3	.
COc1ccc(NC(=O)C2(C)CCCN2C(=O)C(C)C)cc1OC (configuration not stated)	.	.	.	.	-1	.	.
CCN(C(=O)COC(=O)c1ccc2ccccc2c1)c1c(N)n(Cc2ccccc2)c(=O)[nH]c1=O	.	.	.	.	-2	38*	1
CC(=O)Nc1ccc(-n2nnnc2SCC(=O)Nc2cccc(NC(=O)c3ccco3)c2)cc1	0	3	0	1	1	33*	8
COc1ccc(NC(=O)c2c(-c3ccccc3Cl)noc2C)c(OC)c1	4	18	3	2	2	-10	.
CSc1c(CC(=O)Nc2ccccc2)n(C)c2ccccc12	-3	-3	-1	-1	1	4	.

Screening results from PubChem BioAssay.
